# Assay results taken from the antibiotic and cytotoxicity screens of Wong et al. (2023).
# In all, about 39,000 compounds went through this assay and about 3,300 (8.5%) were called active. The entries come from a sample that favours actives as a whole.
# System: HepG2
# Assay: cytotoxicity call (relative viability < 0.9)
# Details: 10 µM
row,SMILES,cytotoxicity call
1,CC(C)CC#Cc1ccc2c(c1)O[C@H](CN(C)C(=O)C1CCOCC1)[C@H](C)CN([C@@H](C)CO)S2(=O)=O,inactive
2,O.O=C([O-])CC(O)(CC(=O)[O-])C(=O)[O-].[Li+].[Li+].[Li+],inactive
3,CCO[C@@H]1OC(C(=O)N2CCN(Cc3ccc4c(c3)OCO4)CC2)=C[C@H](c2ccc3c(c2)OCO3)[C@H]1CCCO,inactive
4,COc1ccc(NC(=O)Nc2cccc3c2O[C@@H](CN(C)Cc2ccc(Oc4ccccc4)cc2)[C@@H](C)CN([C@@H](C)CO)C3=O)cc1,active
5,C[C@@H]1CCCCO[C@@H](CN(C)Cc2ccc(C(=O)Nc3ccccc3N)cc2)[C@@H](C)CN([C@H](C)CO)C(=O)c2cc(NC(=O)NC3CCCCC3)ccc2O1,inactive
6,COc1ccc2c3c(n(c2c1)C)[C@H](CO)N(C[C@]13CCN(CC1)C(=O)c1ccccc1F)C(=O)Nc1ccccc1F,inactive
7,COc1ccc(S(=O)(=O)N(C)C[C@@H]2Oc3c(NC(=O)Nc4c(C)noc4C)cccc3C(=O)N([C@H](C)CO)C[C@@H]2C)cc1,inactive
8,COc1cc2ncnc(Oc3cccc(NC(=O)Nc4cc(C(C)(C)C(F)(F)F)on4)c3)c2cc1OC,inactive
9,COc1ccc(NC(=O)N(C)C[C@H]2OCCCC[C@H](C)Oc3ccc(NS(=O)(=O)c4ccccc4)cc3C(=O)N([C@@H](C)CO)C[C@@H]2C)cc1,inactive
10,Cc1cccc2c3c(ccc12)C1=C(C(=O)C3=O)C(C)CO1 (stereo not drawn),active
11,C[C@H]1CN([C@@H](C)CO)C(=O)Cc2cc(NC(=O)CCN3CCOCC3)ccc2O[C@H]1CN(C)Cc1ccc(C(=O)O)cc1,inactive
12,Cc1noc(C)c1S(=O)(=O)N(C)C[C@H]1Oc2ccc(NS(C)(=O)=O)cc2CC(=O)N([C@@H](C)CO)C[C@@H]1C,inactive
13,C[C@H]1CN([C@@H](C)CO)C(=O)c2cc(NC(=O)NC3CCCCC3)ccc2O[C@H]1CN(C)Cc1ccc(Oc2ccccc2)cc1,inactive
14,C[C@@H]1CCCCO[C@@H](CN(C)CC2CC2)[C@H](C)CN([C@@H](C)CO)C(=O)c2cc(NC(=O)Nc3ccccc3)ccc2O1,inactive
15,COc1ccc(COCC23Oc4ccccc4[C@H]([C@H]2CO)n2c(c4c(c(C(C)=O)c2=O)C(=O)N(C)C4=O)N3C)cc1,inactive
16,COc1ccc(NC(=O)Nc2ccc3c(c2)C(=O)N([C@H](C)CO)C[C@@H](C)[C@H](CN(C)CC2CC2)OCCCC[C@H](C)O3)cc1,inactive
17,C[C@H]1CN([C@@H](C)CO)C(=O)c2cc(NC(=O)NC3CCCCC3)ccc2O[C@H]1CN(C)C(=O)Nc1cccc2ccccc12,active
18,C[C@@H]1CCCCO[C@@H](CN(C)C(=O)CCCN(C)C)[C@@H](C)CN([C@@H](C)CO)C(=O)c2cc(NC(=O)Nc3ccc(C(F)(F)F)cc3)ccc2O1,inactive
19,COc1ccc2c3c([nH]c2c1)[C@H](CO)N(C[C@]13CN(CC2CCCCC2)C1)C(=O)Nc1cccc(c1)F,active
20,C[C@H](CO)N1C[C@H](C)[C@@H](CN(C)CC2CCCCC2)Oc2c(NC(=O)Cn3cnnn3)cccc2C1=O,inactive
21,COC(=O)C1=C2CC[C@H](CO)NC(=O)N[C@H](Cc3ccccc3)C(=O)NCc3cn(nn3)C[C@@H](Cc3ccccc3)NC(=O)c3oc(c(C(=O)OC)c3C(=O)OC)CC[C@H](CO)NC(=O)N[C@H](Cc3ccccc3)C(=O)NCc3cn(nn3)C[C@@H](Cc3ccccc3)NC(=O)C(=C1C(=O)OC)O2,inactive
22,CC(=O)N1CCN(CCOc2ccc(C3CCN(C4=Nn5c(nnc5C(F)(F)F)CC4)CC3)cc2)CC1,active
23,COc1ccc(CN(C)C[C@@H]2OCCCC[C@@H](C)Oc3ccc(NS(=O)(=O)c4cccs4)cc3C(=O)N([C@H](C)CO)C[C@H]2C)cc1,inactive
24,CCCN1C[C@@H](C)[C@H](OC)CN(C)C(=O)c2cc(NS(=O)(=O)c3cn(C)cn3)ccc2OC[C@@H]1C,inactive
25,CCN(CC)CCCC(C)Nc1ccnc2cc(Cl)ccc12.O=P(O)(O)O.O=P(O)(O)O (stereo not drawn),active
26,Cc1noc(C)c1NC(=O)Nc1ccc2c(c1)C(=O)N([C@H](C)CO)C[C@@H](C)[C@@H](CN(C)C(=O)Nc1ccccc1)OCCCC[C@@H](C)O2,inactive
27,COc1ccc(S(=O)(=O)Nc2ccc3c(c2)[C@H]2C[C@H](CC(=O)NCC4CC4)O[C@@H](CO)[C@H]2O3)cc1,inactive
28,C[C@@H]1CN([C@H](C)CO)C(=O)c2c(c3ccccc3n2C)-c2ccccc2CO[C@H]1CN(C)C(=O)c1cc(Cl)cc(Cl)c1,inactive
